Source: PubChem (National Center for Advancing Translational Sciences (NCATS))
12-LOX inh = inhibitors of human 12S-lipoxygenase ALOX12 | P18054 | purified 12hLO, xylenol orange hydroperoxide absorbance | Potency, µM (highest dose often 108 µM), hits mostly inhibitors | hit rate 1.1% among 580,000 | AID 1671190
Target sequence (P18054 whole entry, looked up): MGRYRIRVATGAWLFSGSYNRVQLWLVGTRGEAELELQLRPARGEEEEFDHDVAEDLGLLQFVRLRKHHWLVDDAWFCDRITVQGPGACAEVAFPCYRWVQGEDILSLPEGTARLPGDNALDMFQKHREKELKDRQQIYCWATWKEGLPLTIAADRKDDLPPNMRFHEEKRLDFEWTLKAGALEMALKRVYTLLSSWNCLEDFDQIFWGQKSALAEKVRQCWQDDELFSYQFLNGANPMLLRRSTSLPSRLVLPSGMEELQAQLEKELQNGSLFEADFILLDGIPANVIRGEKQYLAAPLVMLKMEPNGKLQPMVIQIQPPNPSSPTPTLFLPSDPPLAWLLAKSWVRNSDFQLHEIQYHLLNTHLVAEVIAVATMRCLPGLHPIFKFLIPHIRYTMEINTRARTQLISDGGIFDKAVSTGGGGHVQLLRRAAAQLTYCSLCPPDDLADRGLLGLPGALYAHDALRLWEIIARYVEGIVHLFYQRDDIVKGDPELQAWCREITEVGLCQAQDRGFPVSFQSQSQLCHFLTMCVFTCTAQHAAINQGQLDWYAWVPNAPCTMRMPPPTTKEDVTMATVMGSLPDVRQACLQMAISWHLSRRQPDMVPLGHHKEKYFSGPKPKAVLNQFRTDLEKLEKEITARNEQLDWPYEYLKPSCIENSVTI
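Hydroperoxide product was detected by ferrous iron/xylenol orange as the 573 to 405 nm absorbance ratio. Arachidonic acid at 40 uM (final) was turned over for 30 min at room temperature by 150 nM human 12hLO, pH 7.0 Hepes buffer, after 15 min compound preincubation.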
GLS inh = glutaminase GLS (human) inhibition | O94925 | GLS enzymatic activity, qHTS titration | hit rate 0.21% among 410,000 | AID 624170 | Potency, µM (titrated, usually from 45.5 µM), most hits filed as inhibitors
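Glutamate formation by hKGA was monitored fluorometrically using coupled glutamate oxidase, HRP and Amplex Red. Substrate was added as 1 mM L-glutamine solution; incubation was 30 min at RT after an initial read.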
PTHR1 ag = activates the human parathyroid hormone receptor PTHR1; Potency, µM (titrated, usually from 115 µM), most hits filed as activators; Q03431; HEK293 GP2 PTHR1 cells, GloSensor cAMP luminescence, 1 h; hit rate 0.075% among 410,000; note: nearly all actives have a fitted effect of over 55% in size
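HEK-293-derived GP2 cells expressing PTHR1 and a GloSensor cAMP reporter, 3,000/well, plated overnight, given luciferin plus IBMX (each 0.5 mM as added) for 1 h at 37 °C, then compound for 1 h at 37 °C. Luminescence was read after 15 min at room temperature.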
GLP-1R agonist = agonists of human GLP-1 receptor; HEK293 GLP-1R CRE-luciferase, luminescence, 4-6 h; cells express a hypersensitive GLP-1R form; P43220; Potency, µM (series often up to 45.6 µM), most hits filed as activators; hit rate 0.007% among 380,000
GRP78 ERSR act = inducers of ER stress response in human glioma cells. hit rate 0.02% among 420,000. Potency, µM, hits mostly activators. U87-MG GRP78 promoter luciferase reporter, 16 h. AID 602332; note: series mostly up to about 76 µM; nearly all actives have a fitted effect of over 35% in size
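Stably transfected U87-MG human glioma cells carrying a GRP78-based luminescent sensor were seeded at 1000 cells/well, pin-dosed with compounds and incubated 16 h. Luciferase reagent was then added, and end-point luminescence was read after 10 min at room temperature.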
GLP1R inv ag = GLP-1 receptor (human) inverse agonism; P43220; hit rate 1.6% among 410,000; Potency, µM (top dose mostly 38.3 µM), hits mostly inhibitors; HEK293 GLP-1R CRE-luciferase, luminescence, 24 h; GLP-1R form is constitutively active; note: nearly all actives have a fitted effect of over 55% in size
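Luminescence readout: a drop in cAMP-driven luciferase signal flags inverse agonism at a constitutively active GLP-1R stably expressed in HEK293. Compound exposure lasted 24 hr at 37 deg C, 5% CO2.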
A number is an active result; - = inactive; ? = inconclusive; . = no result given. This is a sample that favours compounds with a hit; in the whole collection about 2.3% have one here. Calls come from the whole dose curve; as a rule, active = well fitted curve in the direction sought with a large enough effect; inconclusive = small, poorly fitted or top-dose-only effect, or another doubt; inactive = no such curve, though single readings can be large; an effect the other way counts as inactive or inconclusive.

SMILES	12-LOX inh	GLS inh	PTHR1 ag	GLP-1R agonist	GRP78 ERSR act	GLP1R inv ag
Cc1cccc(NC(=S)N/N=C2\CC(C)(C)Oc3ccc(O)cc32)c1	?	-	-	-	-	?
CC(C)CCNC(=O)C(c1ccco1)N(Cc1ccc(F)cc1)C(=O)c1snc(C(N)=O)c1N (stereo unspecified)	-	-	?	-	-	3.55µM
CC(C(=O)Nc1ccc(O)cc1C(=O)O)N1C(=O)/C(=C\c2cccs2)SC1=S (stereo unspecified)	31.6µM	-	-	-	-	-
O=Cc1cc(Br)cc(Cl)c1O	45µM	.	.	.	.	.
Cc1ccc(-c2cc(C(=O)N3CCC(Cc4nncn4C(C)C)CC3)c3ccccc3n2)cc1C	-	.	.	.	.	.
O=C1CC(N2CCN(c3ccccn3)CC2)C(=O)N1CC(c1ccccc1)c1ccccc1 (stereo unspecified)	-	-	?	-	-	13µM
CN(CCC#N)c1ccc(C=C(C#N)c2cccc(C(F)(F)F)c2)cc1	.	-	-	-	-	?
Cc1ccc(CN2CCC[C@]3(N[C@H](c4ccc(C(F)(F)F)cc4)[C@@H]4C(=O)N(Cc5ccccc5)C(=O)[C@@H]43)C2=O)cc1	8.9µM	-	-	-	-	?
CC(C)CCNC(=O)c1c(-n2cnnn2)sc2c1CCCC2	-	.	.	.	.	.
Cc1cc2c(cc1C)CSC(c1ccccc1OC(=O)C(C)(C)C)SC2	-	-	-	-	-	10µM
Fc1ccc(Nc2nc(NCc3ccco3)c3ccccc3n2)cc1	-	-	-	-	-	3.5µM
COc1ccc(C2C(C(=O)OCC3CCCO3)=C(C)NC3=C2C(=O)CC(c2ccco2)C3)cc1O (stereo unspecified)	8.9µM	-	-	-	-	-
COc1ccc(C=C2OC(=O)C(C(C)=O)=C2O)cc1	45µM	-	-	-	-	?
C/C=C\C=C\C(=O)Nc1cccc(C2=NOC3(C2)C[C@@H](C(N)=O)N(C(=O)C(c2ccccc2)c2ccccc2)C3)c1 (stereo partly specified)	8.9µM	-	-	-	-	?
COC(=O)c1ccc(COC(=O)c2c3c(nc4ccccc24)CCC3)o1	-	.	.	.	.	.
N#CC1(NC(=O)CSc2c(Cl)cccc2Cl)CCCCC1	14µM	.	.	.	.	.
Cc1cc(/C=C(\C#N)c2cccc(C(F)(F)F)c2)c(C)n1C	40µM	.	.	.	.	.
Oc1ccccc1CNCCCNCc1ccccc1O	-	-	-	-	-	8.9µM
O=C(CN1CCCC1c1nc2ccccc2s1)NC(=O)Nc1ccc2c(c1)OCO2 (stereo unspecified)	-	.	.	.	.	.
Cc1ccc2c(c1)c(=O)c1ccccc1n2CCCC(=O)Nc1ccc(Cl)c(Cl)c1	?	-	-	.	-	-
Cc1ccc(C2CC(=O)CC(c3ccc(C)cc3C)S2)c(C)c1 (stereo unspecified)	-	.	.	.	.	.
CCn1c(C)c(C)c2cc(C(=O)N3CCc4ccccc4C3)ccc21	-	-	-	-	-	8.91µM
C#CCn1c(=NC(=O)CSC(C)=O)sc2cc(F)ccc21	.	-	-	-	-	3.55µM
CC(Nc1ccc(C(C)C)cc1)C(=O)Nc1ccc(Cl)cn1 (stereo unspecified)	-	.	.	.	.	.
O=S(=O)(Nc1nc2ccccc2nc1Nc1ccccc1Br)c1cccs1	-	.	.	.	.	.
SMILES	12-LOX inh	GLS inh	PTHR1 ag	GLP-1R agonist	GRP78 ERSR act	GLP1R inv ag
CN(c1nc2c(c(=O)n(C)c(=O)n2C)n1CC(=O)c1ccccc1)C1CCCCC1	-	-	-	-	-	7.9µM
CCCn1c(C)cc(C(=O)CSc2nnc(COc3ccc(Cl)cc3)n2C)c1C	-	.	.	.	.	.
CC(=O)Nc1ccc(C)cc1-c1nnc(SCC(=O)Nc2ccc(Cl)c(Cl)c2)[nH]c1=O	-	.	.	.	.	.
C=C(C)Cn1c(Br)nc2c1c(=O)[nH]c(=O)n2C	-	.	.	.	.	.
CCCn1c(NC)nc2c1c(=O)n(C)c(=O)n2C	-	.	.	.	.	.
CCC(=O)Nc1ccc(SC2CCCC2)cc1	-	.	.	.	.	.
CC(C)=CCC(C)(C)CNC(=O)NC1CCCCC1	-	-	-	-	-	10µM
N#Cc1ccc(CCC(=O)O)cc1	28.2µM	.	.	.	.	.
CNC(=S)N/N=C(\C)c1ccccc1	-	-	-	-	-	10µM
N#Cc1cccc(C(=O)N2CCN(c3oc(C4CC4)nc3C#N)CC2)c1	-	.	.	.	.	.
CCn1c(=NC(=O)CSC(C)=O)sc2cc(F)ccc21	-	-	-	-	-	-
CCCCC1=NN(C(=O)c2ccco2)C(O)(C(F)(F)F)C1 (stereo unspecified)	-	-	-	-	-	2.2µM
Cc1oc2c(O)c(O)ccc2c(=O)c1-c1ccc(Cl)cc1	5.6µM	-	-	-	-	-
CCc1nc2c(NC(=O)NCc3ccc(OC)cc3)cccn2n1	-	.	.	.	.	.
CCCCc1ccc(NC(=S)Nc2cccnc2)cc1	?	-	-	-	-	-
O=c1[nH]c(/C=C\c2cccs2)nc(O)c1[N+](=O)[O-]	22.4µM	-	-	-	-	-
CCC(=O)N1Cc2ccccc2CC2(CCN(CCc3ccc(C)cc3)CC2)C1	35.5µM	.	.	.	.	.
COc1cc(N/N=C/c2ccc(N(C)C)cc2)ncn1	-	-	-	-	-	?
Cc1ccc(C(=O)O)cc1NC(=S)NC(=O)c1ccc(COc2ccccc2)cc1	2.8µM	-	-	-	-	-
CCn1nc(C(=O)OCCOc2ccc(OC)cc2)c2ccccc2c1=O	-	.	.	.	.	.
CN(C)CCN1C(=O)C2C(C(=O)Nc3cc(Cl)cc(Cl)c3)C3C=CC2(O3)C1C(=O)NC1CCCCC1 (stereo unspecified)	-	-	-	-	-	10µM
O=C(c1cn(-c2ccccc2)nc1-c1ccccc1)N1CCOCC1	-	-	-	-	-	-
COc1cc(OC)nc(Oc2ccccc2C(=O)Oc2ccc(C)cc2)n1	-	-	-	-	-	?
CN(CCOc1ccc(Br)cc1)C(=O)CSc1nnc(-c2ccc(Cl)cc2)n1C	-	.	.	.	.	.
CC(C)(O)C(=O)NNC(=S)Nc1cccc(C(F)(F)F)c1	-	-	-	-	-	-
SMILES	12-LOX inh	GLS inh	PTHR1 ag	GLP-1R agonist	GRP78 ERSR act	GLP1R inv ag
COc1ccccc1CNc1ncncc1-c1ccoc1	?	.	.	.	-	.
COc1ccc(/C=C/c2c([N+](=O)[O-])c(=O)n(C)c(=O)n2C)cc1OC	-	-	-	-	-	-
O=C(NC1CCCC1)c1sc(=S)n2c1[nH]c(=O)c1ccccc12	?	-	-	-	-	-
Cc1nn2c(c1-c1ccccc1C(C)C)N(Cc1ccc3c(c1)CCO3)CCC2	-	.	.	.	.	.
CC(Oc1ccc(F)cc1)C(=O)Nc1cc(S(=O)(=O)N2CCCCC2)ccc1N1CCOCC1 (stereo unspecified)	?	-	-	-	-	?
O=C(CCN1C(=O)/C(=C/c2ccco2)SC1=S)Nc1ccc(O)cc1C(=O)O	?	-	-	-	-	-
